Results published in PubChem BioAssay (NCI).
About 79,000 compounds went through this panel and 15% of them were active in at least one assay; those are over-represented in the sample as a whole. A number with no mark means an inactive call. The source made the active and inactive calls. No stated cut-off is given here; in the data, active means growth inhibition above about 70%; inactive means the rest.

What was measured:
[1] = NCI Yeast Anticancer Drug Screen. Data for the rad52 strain (AID 147);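 further: 0% = growth of vehicle-treated control cultures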; conditions: S. cerevisiae rad52 mutant growth inhibition, hits give high values
In short: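 Screen used a yeast mutant impaired in DNA repair. After compound exposure, growth was measured. Values reflect inhibition compared with vehicle-treated cells.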

[2] = NCI Yeast Anticancer Drug Screen. Data for the wt1 strain (AID 149);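 further: 0% = growth of vehicle-treated wt1 cultures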; conditions: S. cerevisiae wt1 strain (SPY 50644) growth inhibition, hits give high values
In short: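 Vehicle-normalised growth inhibition; strain wt1; compound exposure.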

[3] = NCI Yeast Anticancer Drug Screen. Data for the rad50EPP+ strain (AID 151);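 further: 0% = growth of vehicle-treated control cultures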; conditions: S. cerevisiae rad50 mutant strain, hits give high values
In short: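 Exposing the rad50EPP+ strain to each compound, growth was compared with vehicle-only cultures to give inhibition.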

[4] = NCI Yeast Anticancer Drug Screen. Data for the mgt1 strain (AID 153); conditions: S. cerevisiae mgt1 mutant growth inhibition, hits give high values
In short: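 Genetically defined yeast (mgt1) treated with compound; inhibition of growth expressed against vehicle-treated controls.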

[5] = NCI Yeast Anticancer Drug Screen. Data for the rad50 strain (AID 155);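 further: 0% = growth of vehicle-only cultures of the same strain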; conditions: S. cerevisiae rad50 strain growth inhibition, hits give high values
In short: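 A DNA repair-deficient yeast mutant serves as the test organism; compound-induced growth inhibition is calculated against vehicle-treated cells.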

[6] = NCI Yeast Anticancer Drug Screen. Data for the mec2-1 strain (AID 157); conditions: S. cerevisiae mec2-1 strain, hits give high values
In short: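 Readout is yeast growth inhibition, normalised to vehicle-treated controls, in the mec2-1 strain exposed to compound.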

[7] = NCI Yeast Anticancer Drug Screen. Data for the rad14 strain (AID 159);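 further: 0% = growth of vehicle-treated control cultures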; conditions: S. cerevisiae rad14 strain growth inhibition, hits give high values
In short: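 Vehicle-treated cultures served as the baseline for growth inhibition of a DNA repair-mutant yeast strain exposed to each compound.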

[8] = NCI Yeast Anticancer Drug Screen. Data for the sgs1 mgt1 strain (AID 161);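 further: 0% = growth of cultures given vehicle only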; conditions: S. cerevisiae sgs1 mgt1 strain, hits give high values
In short: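 Percent growth inhibition was derived by comparing compound-exposed mutant yeast with vehicle-exposed cultures. The strain carries alterations in DNA damage repair.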

[9] = NCI Yeast Anticancer Drug Screen. Data for the CLN2oe strain (AID 163);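 further: 0% = growth of vehicle-only control cultures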; conditions: S. cerevisiae CLN2oe strain, hits give high values
In short: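 Values reflect how much compound exposure reduced yeast growth, referenced to vehicle-exposed cells. Assay organism is a strain with a defined genetic change affecting cell-cycle control.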

[10] = NCI Yeast Anticancer Drug Screen. Data for the cln2 rad14 strain (AID 165);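 further: 0% = growth equal to vehicle treated cultures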; conditions: S. cerevisiae cln2 rad14 strain, hits give high values
In short: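 Relative to vehicle controls, growth inhibition of compound-treated cln2 rad14 yeast was recorded.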

[11] = NCI Yeast Anticancer Drug Screen. Data for the bub3 strain (AID 167); conditions: S. cerevisiae bub3 mutant strain, hits give high values
In short: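 Inhibition values come from growth of compound-treated mutant yeast normalised to vehicle-treated controls.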

[12] = NCI Yeast Anticancer Drug Screen. Data for the wt2 strain (AID 169);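 further: 0% = growth of vehicle-treated yeast cultures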; conditions: S. cerevisiae wt2 strain growth inhibition, hits give high values
In short: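 Values express reduction in yeast growth under compound treatment, referenced to vehicle-treated cells.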

[13] = NCI Yeast Anticancer Drug Screen. Data for the mlh1 strain (AID 171);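 further: 0% = growth of vehicle-treated control cultures of the same strain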; conditions: S. cerevisiae mlh1 strain growth inhibition, hits give high values
In short: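 Steps: expose the defined-mutant yeast strain to compound; expose a parallel culture to vehicle; measure growth; express compound effect as inhibition relative to the vehicle culture.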

[14] = NCI Yeast Anticancer Drug Screen. Data for the sgs1 strain (AID 173);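 further: 0% = growth of vehicle-only control cultures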; conditions: S. cerevisiae sgs1 mutant, hits give high values
In short: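 Treat defined-mutant yeast with compound; measure growth; calculate inhibition relative to vehicle-treated cells.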

[15] = NCI Yeast Anticancer Drug Screen. Data for the mlh1 rad18 strain (AID 175); conditions: S. cerevisiae mlh1 rad18 strain growth inhibition, hits give high values
In short: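 Test agents were incubated with a yeast strain of defined genotype (DNA damage repair defect). Inhibition of growth was derived by comparison with vehicle-exposed cultures.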

[16] = at 5.0 µM (retest, dose inferred, filed as 0.5)
[17] = at 50.0 µM (retest, dose inferred, filed as 5.0)

C[N+](CCCl)(CCCl)Cc1cccc2cccc([N+](=O)[O-])c12
growth inhibition ([1]; at 1.2 µM): 31%
growth inhibition ([1]; at 3.7 µM): 47%
growth inhibition ([1]; at 11.0 µM): 74% (active)
growth inhibition ([1]; at 33.0 µM): 92% (active)
growth inhibition ([1]; at 100.0 µM): 94% (active)
growth inhibition ([2]; at 1.2 µM): 31%
growth inhibition ([2]; at 3.7 µM): 9%
growth inhibition ([2]; at 11.0 µM): 31%
growth inhibition ([2]; at 33.0 µM): 28%
growth inhibition ([2]; at 100.0 µM): 39%
growth inhibition ([3]; at 1.2 µM): 20%
growth inhibition ([3]; at 3.7 µM): 35%
growth inhibition ([3]; at 11.0 µM): 80% (active)
growth inhibition ([3]; at 33.0 µM): 95% (active)
growth inhibition ([3]; at 100.0 µM): 96% (active)
growth inhibition ([4]; at 1.2 µM): 3%
growth inhibition ([4]; at 3.7 µM): 6%
growth inhibition ([4]; at 11.0 µM): -15%
growth inhibition ([4]; at 33.0 µM): -5%
growth inhibition ([4]; at 100.0 µM): 9%
growth inhibition ([5]; at 1.2 µM): 26%
growth inhibition ([5]; at 3.7 µM): 44%
growth inhibition [5, 16]: 37%
growth inhibition ([5]; at 11.0 µM): 67%
growth inhibition ([5]; at 33.0 µM): 90% (active)
growth inhibition [5, 17]: 85% (active)
growth inhibition ([5]; at 50.0 µM): 80.1% (active)
growth inhibition ([5]; at 100.0 µM): 94% (active)
growth inhibition ([6]; at 1.2 µM): -4%
growth inhibition ([6]; at 3.7 µM): 10%
growth inhibition [6, 16]: 1%
growth inhibition ([6]; at 11.0 µM): 10%
growth inhibition ([6]; at 33.0 µM): 44%
growth inhibition [6, 17]: 56%
growth inhibition ([6]; at 50.0 µM): 47%
growth inhibition ([6]; at 100.0 µM): 77% (active)
growth inhibition ([7]; at 1.2 µM): -9%
growth inhibition ([7]; at 3.7 µM): -1%
growth inhibition ([7]; at 11.0 µM): 32%
growth inhibition ([7]; at 33.0 µM): 88% (active)
growth inhibition ([7]; at 100.0 µM): 89% (active)
growth inhibition [8, 16]: 15%
growth inhibition [8, 17]: 44%
growth inhibition ([8]; at 50.0 µM): 39.2%
growth inhibition ([9]; at 1.2 µM): -8%
growth inhibition ([9]; at 3.7 µM): -10%
growth inhibition ([9]; at 11.0 µM): -17%
growth inhibition ([9]; at 33.0 µM): -13%
growth inhibition ([9]; at 100.0 µM): -6%
growth inhibition [10, 16]: 17%
growth inhibition [10, 17]: 78% (active)
growth inhibition ([10]; at 50.0 µM): 74.5% (active)
growth inhibition ([11]; at 1.2 µM): -20%
growth inhibition ([11]; at 3.7 µM): -26%
growth inhibition [11, 16]: 9%
growth inhibition ([11]; at 11.0 µM): -22%
growth inhibition ([11]; at 33.0 µM): -10%
growth inhibition [11, 17]: 45%
growth inhibition ([11]; at 50.0 µM): 0.4%
growth inhibition ([11]; at 100.0 µM): 3%
growth inhibition ([12]; at 1.2 µM): -10%
growth inhibition ([12]; at 3.7 µM): -6%
growth inhibition ([12]; at 11.0 µM): -10%
growth inhibition ([12]; at 33.0 µM): -1%
growth inhibition ([12]; at 100.0 µM): 23%
growth inhibition ([13]; at 1.2 µM): 7%
growth inhibition ([13]; at 3.7 µM): -2%
growth inhibition ([13]; at 11.0 µM): -1%
growth inhibition ([13]; at 33.0 µM): 4%
growth inhibition ([13]; at 100.0 µM): 21%
growth inhibition ([14]; at 1.2 µM): 20%
growth inhibition ([14]; at 3.7 µM): 19%
growth inhibition ([14]; at 11.0 µM): 41%
growth inhibition ([14]; at 33.0 µM): 63%
growth inhibition ([14]; at 100.0 µM): 77% (active)
growth inhibition [15, 16]: 31%
growth inhibition [15, 17]: 81% (active)
growth inhibition ([15]; at 50.0 µM): 77.4% (active)
